Of roughly 8,800 targets only a part is listed; those with a hit were picked by preference. About 0.5% of all pairs of compound and target were hits. Unmarked numbers belong to inactive results.
Key:
Test in all cases: log2 fold change, soluble protein after heating vs DMSO (PISA); higher = thermal stabilisation; K562 lysate, 10 uM; active = over 0.2 and 3.5 SD of the protein, either way, in both replicates (recomputed)
alvocidib = compound: CN1CC[C@H](c2c(O)cc(O)c3c(=O)cc(-c4ccccc4Cl)oc23)[C@H](O)C1 [alvocidib]
Method in brief: (§1)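 A 30 min treatment with 10 μM compound was applied to crude K562 extract at 1 mg/mL protein in PBS pH 7.4 with 1 mM MgCl2. Heating for 3 min spanned 48°C-58°C, after which aliquots were pooled, adjusted to 0.5% NP-40 at 4°C and spun at 21,000xg for 90 min. TMTpro 16plex LC-MS/MS of the supernatant, with channel sums equalised, gave values recorded as log-two fold change in thermal stability against solvent controls, from duplicates.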

Tubastatin A = compound: CN1CCc2c(c3ccccc3n2Cc2ccc(C(=O)NO)cc2)C1 [Tubastatin A]
Method in brief: as §1

[1] = compound: CNC(=O)C1=CC=CC=C1NC2=NC(=NC=C2Cl)NC3=C(C=C(C=C3)N4CCOCC4)OC
Method in brief: as §1

defactinib = compound: CNC(=O)c1ccc(Nc2ncc(C(F)(F)F)c(NCc3nccnc3N(C)S(C)(=O)=O)n2)cc1 [defactinib]
Method in brief: as §1

[2] = compound: CNc1nc(-c2ccc3c(N)n[nH]c3c2)cc(N2C[C@@H](C(=O)NC3CCCCC3)CC[C@H]2C)n1
Method in brief: as §1

encorafenib = compound: COC(=O)N[C@@H](C)CNc1nccc(-c2cn(C(C)C)nc2-c2cc(Cl)cc(NS(C)(=O)=O)c2F)n1 [encorafenib]
Method in brief: as §1

[3] = compound: COC(=O)[C@H](CCSC)NC(=O)C1=C(C=C(C=C1)NC[C@H](CS)N)C2=CC=CC=C2
Method in brief: as §1

alisertib = compound: COc1cc(Nc2ncc3c(n2)-c2ccc(Cl)cc2C(c2c(F)cccc2OC)=NC3)ccc1C(=O)O [alisertib]
Method in brief: as §1

[4] = compound: COc1cc2nc(-c3cc(F)ccc3O)nc(N[C@@H]3CNC[C@H]3C(C)(C)O)c2cc1OC
Method in brief: as §1

gefitinib = compound: COc1cc2ncnc(Nc3ccc(F)c(Cl)c3)c2cc1OCCCN1CCOCC1 [gefitinib]
Method in brief: as §1

lapatinib = compound: CS(=O)(=O)CCNCc1ccc(-c2ccc3ncnc(Nc4ccc(OCc5cccc(F)c5)c(Cl)c4)c3c2)o1 [lapatinib]
Method in brief: as §1

pictilisib = compound: CS(=O)(=O)N1CCN(Cc2cc3nc(-c4cccc5[nH]ncc45)nc(N4CCOCC4)c3s2)CC1 [pictilisib]
Method in brief: as §1

crizotinib = compound: C[C@@H](Oc1cc(-c2cnn(C3CCNCC3)c2)cnc1N)c1c(Cl)ccc(F)c1Cl [crizotinib]
Method in brief: as §1

[5] = compound: C[C@H](C1=CC=C(C=C1)C(=O)NC2=C3C=CNC3=NC=C2)N
Method in brief: as §1

duvelisib = compound: C[C@H](Nc1ncnc2nc[nH]c12)c1cc2cccc(Cl)c2c(=O)n1-c1ccccc1 [duvelisib]
Method in brief: as §1

gandotinib = compound: Cc1cc(Nc2cc(CN3CCOCC3)c3nc(C)c(Cc4ccc(Cl)cc4F)n3n2)n[nH]1 [gandotinib]
Method in brief: as §1

tozasertib = compound: Cc1cc(Nc2cc(N3CCN(C)CC3)nc(Sc3ccc(NC(=O)C4CC4)cc3)n2)n[nH]1 [tozasertib]
Method in brief: as §1

doramapimod = compound: Cc1ccc(-n2nc(C(C)(C)C)cc2NC(=O)Nc2ccc(OCCN3CCOCC3)c3ccccc23)cc1 [doramapimod]
Method in brief: as §1

bafetinib = compound: Cc1ccc(NC(=O)c2ccc(CN3CC[C@H](N(C)C)C3)c(C(F)(F)F)c2)cc1Nc1nccc(-c2cncnc2)n1 [bafetinib]
Method in brief: as §1

[6] = compound: Cc1cccc(CC(=O)N2CCc3c2ccc(-c2cn(C)c4ncnc(N)c24)c3F)n1
Method in brief: as §1

Chain of UniProt Q9HAD4 (Q9HAD4 whole entry, looked up): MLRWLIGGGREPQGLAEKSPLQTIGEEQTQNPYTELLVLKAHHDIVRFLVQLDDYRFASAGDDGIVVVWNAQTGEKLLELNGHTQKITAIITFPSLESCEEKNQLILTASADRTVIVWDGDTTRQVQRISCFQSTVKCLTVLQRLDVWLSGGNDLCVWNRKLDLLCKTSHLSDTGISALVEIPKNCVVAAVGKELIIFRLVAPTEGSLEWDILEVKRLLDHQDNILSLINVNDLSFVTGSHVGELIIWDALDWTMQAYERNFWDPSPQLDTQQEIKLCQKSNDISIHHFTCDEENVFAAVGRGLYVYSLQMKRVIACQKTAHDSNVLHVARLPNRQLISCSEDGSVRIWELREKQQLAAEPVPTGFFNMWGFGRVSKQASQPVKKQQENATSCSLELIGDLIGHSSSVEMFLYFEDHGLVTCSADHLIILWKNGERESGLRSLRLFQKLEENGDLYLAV
Chain of UniProt O75362 (O75362 whole entry, looked up): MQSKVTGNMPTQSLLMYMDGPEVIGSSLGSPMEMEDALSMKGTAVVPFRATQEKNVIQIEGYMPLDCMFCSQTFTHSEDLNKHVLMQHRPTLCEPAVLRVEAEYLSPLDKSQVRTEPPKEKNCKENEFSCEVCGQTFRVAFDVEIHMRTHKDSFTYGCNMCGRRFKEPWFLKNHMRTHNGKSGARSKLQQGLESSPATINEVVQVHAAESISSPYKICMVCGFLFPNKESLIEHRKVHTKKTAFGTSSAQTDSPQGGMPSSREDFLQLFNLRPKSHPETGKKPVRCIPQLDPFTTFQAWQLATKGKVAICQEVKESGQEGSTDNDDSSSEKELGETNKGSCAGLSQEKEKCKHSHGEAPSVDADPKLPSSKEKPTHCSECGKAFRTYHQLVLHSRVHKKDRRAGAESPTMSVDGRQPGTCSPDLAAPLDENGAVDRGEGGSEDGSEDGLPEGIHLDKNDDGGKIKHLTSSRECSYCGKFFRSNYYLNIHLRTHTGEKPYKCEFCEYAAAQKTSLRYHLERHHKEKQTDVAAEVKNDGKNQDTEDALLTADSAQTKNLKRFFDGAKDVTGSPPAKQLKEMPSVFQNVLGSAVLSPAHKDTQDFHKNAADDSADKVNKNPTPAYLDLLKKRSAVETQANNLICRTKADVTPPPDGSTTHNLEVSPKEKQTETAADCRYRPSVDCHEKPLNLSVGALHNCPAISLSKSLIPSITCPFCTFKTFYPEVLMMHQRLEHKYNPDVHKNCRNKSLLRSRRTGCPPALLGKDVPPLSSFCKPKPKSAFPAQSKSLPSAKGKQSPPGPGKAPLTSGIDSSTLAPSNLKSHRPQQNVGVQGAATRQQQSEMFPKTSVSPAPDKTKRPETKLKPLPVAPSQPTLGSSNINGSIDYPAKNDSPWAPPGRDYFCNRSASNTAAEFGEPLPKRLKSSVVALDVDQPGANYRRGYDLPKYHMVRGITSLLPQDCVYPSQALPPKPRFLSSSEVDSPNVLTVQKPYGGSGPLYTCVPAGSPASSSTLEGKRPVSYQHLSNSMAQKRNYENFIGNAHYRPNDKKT
Chain of UniProt Q9Y484 (Q9Y484 whole entry, looked up): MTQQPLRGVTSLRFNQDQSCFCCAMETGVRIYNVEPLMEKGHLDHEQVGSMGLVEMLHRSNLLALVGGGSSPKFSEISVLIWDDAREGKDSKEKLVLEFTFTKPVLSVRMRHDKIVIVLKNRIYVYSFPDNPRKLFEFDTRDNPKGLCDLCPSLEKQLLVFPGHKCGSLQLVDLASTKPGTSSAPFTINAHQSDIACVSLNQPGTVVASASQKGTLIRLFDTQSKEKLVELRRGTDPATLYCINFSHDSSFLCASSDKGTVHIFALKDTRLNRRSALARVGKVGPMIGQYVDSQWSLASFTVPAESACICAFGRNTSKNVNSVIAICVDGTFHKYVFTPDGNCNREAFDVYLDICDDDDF
Chain of UniProt Q9NNW5 (Q9NNW5 whole entry, looked up): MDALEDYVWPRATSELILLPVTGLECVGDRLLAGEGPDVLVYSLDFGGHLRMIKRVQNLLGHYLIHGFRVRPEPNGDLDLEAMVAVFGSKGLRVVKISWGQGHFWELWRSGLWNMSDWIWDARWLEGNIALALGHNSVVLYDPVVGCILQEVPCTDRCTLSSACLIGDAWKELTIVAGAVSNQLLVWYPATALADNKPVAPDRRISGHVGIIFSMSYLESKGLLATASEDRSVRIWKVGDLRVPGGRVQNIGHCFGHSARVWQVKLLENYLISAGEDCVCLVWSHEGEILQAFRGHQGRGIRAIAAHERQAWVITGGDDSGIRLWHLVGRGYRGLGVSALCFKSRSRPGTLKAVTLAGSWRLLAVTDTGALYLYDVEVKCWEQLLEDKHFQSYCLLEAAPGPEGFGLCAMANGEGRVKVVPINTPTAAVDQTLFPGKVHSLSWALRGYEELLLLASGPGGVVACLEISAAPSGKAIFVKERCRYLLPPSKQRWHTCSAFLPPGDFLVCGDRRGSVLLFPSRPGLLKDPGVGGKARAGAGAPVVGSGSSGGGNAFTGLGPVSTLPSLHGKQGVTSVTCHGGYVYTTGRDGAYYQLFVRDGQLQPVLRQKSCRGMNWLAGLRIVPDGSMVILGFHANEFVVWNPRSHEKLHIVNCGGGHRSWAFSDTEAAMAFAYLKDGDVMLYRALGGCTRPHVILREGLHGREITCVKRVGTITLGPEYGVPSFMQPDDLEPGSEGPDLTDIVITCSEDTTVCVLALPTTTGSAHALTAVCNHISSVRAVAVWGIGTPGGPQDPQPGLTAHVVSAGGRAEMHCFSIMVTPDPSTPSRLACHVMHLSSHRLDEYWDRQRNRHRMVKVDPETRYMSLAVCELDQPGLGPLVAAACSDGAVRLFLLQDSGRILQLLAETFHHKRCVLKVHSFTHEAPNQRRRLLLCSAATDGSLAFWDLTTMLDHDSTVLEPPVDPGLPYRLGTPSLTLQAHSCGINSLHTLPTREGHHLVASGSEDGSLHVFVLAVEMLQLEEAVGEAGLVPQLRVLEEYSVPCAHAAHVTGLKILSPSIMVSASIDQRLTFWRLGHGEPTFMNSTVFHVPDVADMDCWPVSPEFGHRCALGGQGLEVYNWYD
Chain of UniProt Q9H9H4 (Q9H9H4 whole entry, looked up): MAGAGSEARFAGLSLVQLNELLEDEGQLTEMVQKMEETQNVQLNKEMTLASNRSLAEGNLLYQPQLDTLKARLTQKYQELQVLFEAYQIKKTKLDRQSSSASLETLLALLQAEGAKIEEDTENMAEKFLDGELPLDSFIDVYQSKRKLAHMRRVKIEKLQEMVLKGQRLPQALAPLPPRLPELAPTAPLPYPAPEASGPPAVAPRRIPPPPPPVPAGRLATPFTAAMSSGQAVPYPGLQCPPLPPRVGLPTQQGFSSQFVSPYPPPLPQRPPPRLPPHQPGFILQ
Chain of UniProt Q96GY0 (Q96GY0 whole entry, looked up): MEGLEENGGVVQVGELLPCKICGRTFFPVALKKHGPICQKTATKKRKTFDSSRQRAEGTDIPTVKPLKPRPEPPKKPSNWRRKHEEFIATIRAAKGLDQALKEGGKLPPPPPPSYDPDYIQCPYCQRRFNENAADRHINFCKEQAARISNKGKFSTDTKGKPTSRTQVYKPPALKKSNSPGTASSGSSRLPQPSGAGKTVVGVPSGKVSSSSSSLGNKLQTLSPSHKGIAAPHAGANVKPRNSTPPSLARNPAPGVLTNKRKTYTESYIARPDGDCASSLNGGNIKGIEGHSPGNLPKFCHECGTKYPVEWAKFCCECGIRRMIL
Chain of UniProt Q9BTA9 (Q9BTA9 whole entry, looked up): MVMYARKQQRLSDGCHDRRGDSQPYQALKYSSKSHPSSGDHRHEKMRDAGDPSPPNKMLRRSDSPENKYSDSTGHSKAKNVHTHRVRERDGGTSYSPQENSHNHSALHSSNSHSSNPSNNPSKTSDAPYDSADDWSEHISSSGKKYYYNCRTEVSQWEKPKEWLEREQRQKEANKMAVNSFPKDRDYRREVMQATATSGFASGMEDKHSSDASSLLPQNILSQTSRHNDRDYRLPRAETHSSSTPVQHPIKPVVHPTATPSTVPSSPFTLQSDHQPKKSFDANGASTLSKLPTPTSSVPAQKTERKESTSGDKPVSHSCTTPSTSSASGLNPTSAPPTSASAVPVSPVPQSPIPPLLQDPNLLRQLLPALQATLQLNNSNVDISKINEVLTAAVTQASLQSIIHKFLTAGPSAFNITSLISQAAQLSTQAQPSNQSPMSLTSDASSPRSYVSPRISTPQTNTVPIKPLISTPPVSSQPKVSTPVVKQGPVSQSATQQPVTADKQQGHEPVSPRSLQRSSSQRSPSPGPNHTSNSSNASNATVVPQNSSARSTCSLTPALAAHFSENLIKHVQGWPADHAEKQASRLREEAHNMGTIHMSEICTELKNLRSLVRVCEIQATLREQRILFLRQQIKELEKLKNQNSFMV
Chain of UniProt Q7Z739 (Q7Z739 whole entry, looked up): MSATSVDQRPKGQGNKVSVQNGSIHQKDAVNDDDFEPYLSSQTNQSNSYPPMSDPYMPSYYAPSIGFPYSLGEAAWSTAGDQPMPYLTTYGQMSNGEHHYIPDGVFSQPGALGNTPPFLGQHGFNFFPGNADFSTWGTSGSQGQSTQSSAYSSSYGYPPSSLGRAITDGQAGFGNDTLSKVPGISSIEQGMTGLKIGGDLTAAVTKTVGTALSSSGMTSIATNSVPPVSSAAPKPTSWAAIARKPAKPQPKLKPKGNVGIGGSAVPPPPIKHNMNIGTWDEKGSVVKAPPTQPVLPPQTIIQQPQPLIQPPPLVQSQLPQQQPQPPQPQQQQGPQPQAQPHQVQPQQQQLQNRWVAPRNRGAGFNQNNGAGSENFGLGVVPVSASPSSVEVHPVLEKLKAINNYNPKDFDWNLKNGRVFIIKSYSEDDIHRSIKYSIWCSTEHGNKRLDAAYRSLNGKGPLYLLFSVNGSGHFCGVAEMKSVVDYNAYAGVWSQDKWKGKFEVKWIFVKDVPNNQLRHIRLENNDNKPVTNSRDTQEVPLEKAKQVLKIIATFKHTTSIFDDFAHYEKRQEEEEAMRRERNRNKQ
Chain of UniProt Q9UBK9 (Q9UBK9 whole entry, looked up): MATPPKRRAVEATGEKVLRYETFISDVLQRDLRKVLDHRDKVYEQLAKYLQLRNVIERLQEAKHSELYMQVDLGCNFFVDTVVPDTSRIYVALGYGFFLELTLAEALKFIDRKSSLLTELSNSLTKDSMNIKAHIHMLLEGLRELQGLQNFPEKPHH

| Target | log2 fold change (alvocidib) | log2 fold change (Tubastatin A) | log2 fold change [1] | log2 fold change (defactinib) | log2 fold change [2] | log2 fold change (encorafenib) | log2 fold change [3] | log2 fold change (alisertib) | log2 fold change [4] | log2 fold change (gefitinib) | log2 fold change (lapatinib) | log2 fold change (pictilisib) | log2 fold change (crizotinib) | log2 fold change [5] | log2 fold change (duvelisib) | log2 fold change (gandotinib) | log2 fold change (tozasertib) | log2 fold change (doramapimod) | log2 fold change (bafetinib) | log2 fold change [6] |
| --- | --- | --- | --- | --- | --- | --- | --- | --- | --- | --- | --- | --- | --- | --- | --- | --- | --- | --- | --- | --- |
| ZNF217 (UniProt O75362) | -0.144 | -0.076 | 0.009 | -0.045 | -0.004 | -0.06 | -0.037 | 0.032 | 0.219 | -0.013 | -0.02 | 0.059 | -0.025 | -0.045 | -0.011 | -0.009 | 0.044 | 0.004 | 0.037 | 0.052 |
| UQCC2 (UniProt Q9BRT2) | 0.079 | 0.05 | -0.027 | 0 | 0.006 | 0.021 | -0.025 | 0.029 | 0.017 | -0.059 | 0.007 | 0.009 | 0.036 | 0.158 | 0.026 | -0.091 | -0.015 | 0.014 | 0.001 | -0.093 |
| WDR45 isoform 2 (UniProt Q9Y484) | -0.065 | -0.067 | -0.001 | 0.013 | -0.059 | -0.042 | -0.051 | 0.021 | -0.008 | 0.037 | -0.002 | -0.011 | -0.048 | -0.229 (active) | -0.04 | -0.051 | -0.025 | 0.054 | -0.047 | 0.179 |
| XPO5 (UniProt Q9HAV4) | 0.025 | -0.184 | -0.014 | -0.002 | -0.019 | 0.021 | 0.012 | -0.004 | 0 | 0.013 | -0.042 | 0 | -0.085 | -0.041 | -0.017 | -0.14 | 0.013 | -0.008 | -0.006 | 0.049 |
| VRK1 (UniProt Q99986) | 0.385 (active) | -0.096 | 0.008 | -0.067 | 0.017 | -0.027 | 0.047 | -0.004 | -0.007 | -0.026 | -0.005 | 0.002 | -0.023 | 0.172 | 0.013 | -0.078 | -0.052 | -0.052 | -0.042 | -0.014 |
| VASP (UniProt P50552) | 0.031 | 0.022 | -0.017 | 0.013 | -0.003 | -0.033 | -0.007 | 0.018 | 0.009 | 0.019 | -0.006 | 0.004 | 0.007 | -0.017 | 0.047 | 0.005 | 0.019 | -0.004 | 0.136 | 0.009 |
| USP3 (UniProt Q9Y6I4) | 0.002 | -0.154 | -0.046 | 0.013 | -0.024 | 0.03 | 0.022 | -0.008 | 0.028 | -0.005 | -0.016 | 0.001 | -0.033 | 0.031 | 0.01 | -0.056 | 0.021 | -0.03 | 0.01 | -0.04 |
| VTN (UniProt P04004) | -0.112 | -0.012 | -0.095 | 0.104 | -0.061 | 0.089 | -0.074 | -0.041 | 0.014 | 0.009 | -0.057 | 0.026 | 0.019 | -0.384 (active) | 0.018 | 0.164 | -0.006 | -0.023 | -0.054 | 0.148 |
| WDR6 (UniProt Q9NNW5) | -0.009 | -0.077 | -0.004 | 0.003 | -0.011 | 0.015 | 0.031 | 0.005 | 0.016 | -0.013 | -0.023 | -0.03 | -0.049 | -0.05 | -0.005 | -0.007 | -0.013 | -0.007 | -0.022 | 0.024 |
| WAC (UniProt Q9BTA9) | -0.008 | -0.035 | 0.068 | 0.013 | 0.007 | -0.006 | 0.118 | -0.019 | -0.01 | 0.009 | 0.005 | -0.04 | 0.018 | 0 | -0.005 | -0.014 | 0.004 | -0.031 | -0.057 | 0.043 |
| ZC2HC1A (UniProt Q96GY0) | -0.034 | -0.044 | -0.021 | -0.155 | -0.04 | 0.03 | -0.235 (active) | -0.073 | -0.021 | 0.019 | 0.004 | 0.056 | -0.009 | -0.082 | 0 | 0.053 | 0.007 | -0.021 | 0.052 | 0.103 |
| VPS37B (UniProt Q9H9H4) | 0.025 | -0.034 | -0.047 | 0.052 | 0.024 | -0.014 | -0.053 | -0.019 | -0.003 | -0.071 | 0.016 | -0.053 | 0.017 | 0.034 | -0.009 | -0.028 | 0.021 | 0.006 | -0.034 | -0.04 |
| WDR41 (UniProt Q9HAD4) | -0.061 | -0.14 | 0.021 | -0.044 | 0.017 | 0.081 | -0.121 | 0.033 | -0.047 | 0.083 | 0.013 | 0.099 | 0.022 | -0.037 | -0.026 | 0.149 | -0.069 | 0.241 (active) | -0.065 | 0.126 |
| UXT isoform 2 (UniProt Q9UBK9) | -0.038 | 0.081 | 0.015 | 0.069 | 0.574 (active) | -0.081 | 0.025 | -0.041 | 0.038 | 0.04 | -0.018 | -0.073 | 0.003 | -0.018 | -0.006 | 0.084 | -0.053 | 0.012 | 0.089 | 0.065 |
| YTHDF3 (UniProt Q7Z739) | 0.03 | -0.108 | -0.071 | -0.05 | -0.112 | 0.097 | 0.024 | 0.043 | 0.009 | 0.013 | -0.065 | 0.05 | 0.01 | -0.035 | 0.017 | 0.107 | -0.03 | 0.078 | -0.073 | 0.097 |
| VAV1 (UniProt P15498) | 0.005 | -0.117 | -0.028 | 0.018 | 0.007 | -0.026 | 0.025 | -0.006 | -0.044 | 0.024 | 0 | 0.012 | -0.059 | -0.057 | 0.071 | -0.02 | 0.011 | -0.044 | -0.087 | 0.066 |
